Source: PubChem BioAssay (EPA / NIEHS)
Several values for one entry are separate records, joined by “and”; a condition that tells them apart may be missing. Equal values may be shown once. More than one record can exist for a structure, and the calls need not agree. Activity calls are given as the source filed them. How the source made its calls: active means hit-call score of the fitted dose curve at least 0.9, where 1 is the maximum; inactive means score below 0.9.

Experiments:
[1] = target: Bile acid receptor (Homo sapiens) (UniProt Q96RI1); assay: ATG_IR1_CIS: Attagene CIS-FACTORIAL HepG2 Assay for human Nuclear Receptor Subfamily 1 Group H Member 4 (NR1H4), IR1 submotif (AID 2282946); details: IR1 reporter transcription, actives raise or lower the signal
Chain of Bile acid receptor (Homo sapiens) (Q96RI1 whole entry, looked up): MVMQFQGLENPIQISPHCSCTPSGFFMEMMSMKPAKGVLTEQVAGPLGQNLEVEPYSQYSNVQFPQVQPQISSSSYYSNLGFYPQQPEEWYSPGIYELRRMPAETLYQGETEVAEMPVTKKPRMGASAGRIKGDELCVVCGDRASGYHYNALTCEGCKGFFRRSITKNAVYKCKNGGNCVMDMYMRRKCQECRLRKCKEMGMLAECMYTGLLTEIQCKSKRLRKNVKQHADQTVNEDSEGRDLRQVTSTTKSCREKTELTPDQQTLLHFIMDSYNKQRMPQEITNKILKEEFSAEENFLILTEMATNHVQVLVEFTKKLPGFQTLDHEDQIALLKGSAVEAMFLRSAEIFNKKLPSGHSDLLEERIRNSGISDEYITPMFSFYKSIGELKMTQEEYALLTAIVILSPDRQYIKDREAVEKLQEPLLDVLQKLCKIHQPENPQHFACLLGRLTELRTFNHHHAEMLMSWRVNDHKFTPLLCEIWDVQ
In short: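 Transient MRTU transfection, HepG2; 24 h dosing; RNA → RT-PCR → 6-FAM primer extension → HpaI digest → capillary electrophoresis fluorescence. Gain/loss of signal fitted relative to DMSO.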

[2] = ATG_GRE_CIS: Attagene CIS-FACTORIAL HepG2 Assay for human Glucocorticoid Response Elements (GRE) (AID 2282947); details: HepG2 GRE cis-reporter, Attagene multiplex mRNA; actives raise or lower the signal
In short: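 HepG2 cells transiently transfected with multiple cis-promoter reporter units measure endogenous TF activity; 24 h compound exposure. Reporter mRNA quantified by RT-PCR, FAM labelling, HpaI digestion and capillary electrophoresis; bidirectional fit vs DMSO baseline.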

[3] = ATG_ISRE_CIS: Attagene CIS-FACTORIAL HepG2 Assay for human Interferon Regulatory Factor 1 (IRF1) binding to an Interferon-Stimulated Response Element (ISRE) (AID 2282948); details: HepG2 ISRE cis-reporter (Attagene), mRNA transcription readout; actives raise or lower the signal
In short: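 Cell-based cis-reporter assay; HepG2; 24 h exposure; reporter mRNA by RT-PCR plus capillary electrophoresis fluorescence; activity in either direction scored relative to DMSO.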

[4] = ATG_M_32_CIS: Attagene CIS-FACTORIAL HepG2 Assay for M32 Transcription Factor (Internal Marker) (AID 2282949); details: HepG2 Attagene cis-factorial M32 reporter, mRNA; actives raise or lower the signal;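 further: background control marker of the multiplexed CIS panel rather than a real target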
In short: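 Following 24 h chemical exposure of HepG2 cells transiently expressing cis-promoter reporter constructs, reporter transcript levels were determined by RT-PCR with fluorescent labelling and capillary electrophoresis, then fitted bidirectionally against DMSO.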

[5] = ATG_M_06_CIS: Attagene CIS-FACTORIAL HepG2 Assay for M06 Transcription Factor (Internal Marker) (AID 2282950); details: HepG2 Attagene CIS-FACTORIAL M06 internal marker reporter; actives raise or lower the signal
In short: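 Steps: transfect HepG2 with multiplexed cis-element reporter constructs; dose chemical 24 h; extract RNA with DNase treatment; reverse-transcribe, PCR-amplify, 6-FAM label, HpaI digest; separate fragments by capillary electrophoresis. Activity fitted both directions versus DMSO.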

[6] = target: Hypoxia-inducible factor 1-alpha (Homo sapiens) (UniProt Q16665); assay: ATG_HIF1a_CIS: Attagene CIS-FACTORIAL HepG2 Assay for human Hypoxia Inducible Factor 1 (HIF1A) (AID 2282951); details: HepG2 Attagene cis-factorial HIF1a reporter transcription; actives raise or lower the signal
Chain of Hypoxia-inducible factor 1-alpha (Homo sapiens) (Q16665 whole entry, looked up): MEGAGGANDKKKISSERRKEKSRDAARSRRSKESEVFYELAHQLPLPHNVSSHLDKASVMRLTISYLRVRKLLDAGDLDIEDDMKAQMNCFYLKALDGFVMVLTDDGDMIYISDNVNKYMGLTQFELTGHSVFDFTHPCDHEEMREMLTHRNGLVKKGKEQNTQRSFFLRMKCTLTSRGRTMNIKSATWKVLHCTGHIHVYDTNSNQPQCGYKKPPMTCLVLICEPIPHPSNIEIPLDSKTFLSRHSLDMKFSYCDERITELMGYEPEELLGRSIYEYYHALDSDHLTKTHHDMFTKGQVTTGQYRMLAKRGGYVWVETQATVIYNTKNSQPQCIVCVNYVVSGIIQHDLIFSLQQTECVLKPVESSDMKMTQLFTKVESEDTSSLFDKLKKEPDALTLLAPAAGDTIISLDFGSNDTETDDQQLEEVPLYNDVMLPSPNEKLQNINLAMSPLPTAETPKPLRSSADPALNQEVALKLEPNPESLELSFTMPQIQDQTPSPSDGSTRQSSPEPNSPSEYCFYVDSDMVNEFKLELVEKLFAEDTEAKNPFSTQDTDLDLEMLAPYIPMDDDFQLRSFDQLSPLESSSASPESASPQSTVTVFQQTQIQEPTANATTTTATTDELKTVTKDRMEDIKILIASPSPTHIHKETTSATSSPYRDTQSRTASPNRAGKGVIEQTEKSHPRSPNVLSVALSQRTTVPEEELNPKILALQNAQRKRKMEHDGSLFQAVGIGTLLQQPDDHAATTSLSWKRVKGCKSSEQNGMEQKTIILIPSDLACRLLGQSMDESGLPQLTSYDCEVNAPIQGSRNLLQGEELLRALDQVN
In short: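 Cis-element reporter constructs were transiently transfected into HepG2 cells, which were treated for 24 h; reporter RNA was reverse-transcribed, amplified, labelled and resolved by capillary electrophoresis.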

[7] = target: Hepatocyte nuclear factor 6 (Homo sapiens) (UniProt Q9UBC0); assay: ATG_HNF6_CIS: Attagene CIS-FACTORIAL HepG2 Assay for human Hepatocyte Nuclear Factor 6 (HNF6) (AID 2282952); details: HepG2 Attagene cis-factorial HNF6 reporter transcription; actives raise or lower the signal
Chain of Hepatocyte nuclear factor 6 (Homo sapiens) (Q9UBC0 whole entry, looked up): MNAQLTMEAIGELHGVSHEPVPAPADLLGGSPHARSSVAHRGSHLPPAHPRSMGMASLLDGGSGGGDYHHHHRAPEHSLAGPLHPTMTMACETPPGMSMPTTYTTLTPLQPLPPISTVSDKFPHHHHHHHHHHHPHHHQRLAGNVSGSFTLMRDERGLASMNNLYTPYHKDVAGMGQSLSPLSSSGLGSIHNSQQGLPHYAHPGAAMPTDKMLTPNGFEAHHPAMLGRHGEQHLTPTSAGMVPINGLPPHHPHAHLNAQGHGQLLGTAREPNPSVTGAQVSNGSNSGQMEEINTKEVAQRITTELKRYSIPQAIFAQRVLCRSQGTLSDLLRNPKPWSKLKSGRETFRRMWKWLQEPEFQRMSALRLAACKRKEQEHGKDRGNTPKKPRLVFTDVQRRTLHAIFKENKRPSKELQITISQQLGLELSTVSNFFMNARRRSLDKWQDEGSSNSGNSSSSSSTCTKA
In short: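 HepG2 cells transiently transfected with cis-element-driven multiple reporter transcription units, dosed 24 h; reporter mRNA quantified by RT-PCR, FAM primer extension, HpaI digestion and capillary electrophoresis; bidirectional fit versus DMSO baseline.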

[8] = target: Heat shock factor protein 1 (Homo sapiens) (UniProt Q00613); assay: ATG_HSE_CIS: Attagene CIS-FACTORIAL HepG2 Assay for human Heat Shock Transcription Factor 1 (HSE) (AID 2282953); details: HepG2 HSE cis-reporter, Attagene RNA transcription; actives raise or lower the signal
Chain of Heat shock factor protein 1 (Homo sapiens) (Q00613 whole entry, looked up, the tested form may be a part): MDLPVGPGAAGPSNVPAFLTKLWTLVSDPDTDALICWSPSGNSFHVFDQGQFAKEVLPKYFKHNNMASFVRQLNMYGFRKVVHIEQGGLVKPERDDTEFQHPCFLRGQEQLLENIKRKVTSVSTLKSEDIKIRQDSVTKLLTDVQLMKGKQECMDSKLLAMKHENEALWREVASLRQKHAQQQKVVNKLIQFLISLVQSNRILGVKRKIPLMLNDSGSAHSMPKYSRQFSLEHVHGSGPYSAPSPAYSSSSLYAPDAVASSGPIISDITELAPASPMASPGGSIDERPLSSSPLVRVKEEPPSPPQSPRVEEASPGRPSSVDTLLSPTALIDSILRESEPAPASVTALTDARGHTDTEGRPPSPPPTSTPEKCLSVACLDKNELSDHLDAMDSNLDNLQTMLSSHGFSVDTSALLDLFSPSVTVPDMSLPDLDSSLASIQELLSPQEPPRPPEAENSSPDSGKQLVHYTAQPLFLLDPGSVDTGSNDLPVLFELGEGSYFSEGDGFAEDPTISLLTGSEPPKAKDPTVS
In short: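 Cells were transfected with cis-element-driven reporter constructs, dosed for 24 h, then total RNA was reverse-transcribed and reporter cDNA amplified, FAM-labelled and digested with HpaI. Fragments were resolved by capillary electrophoresis; gain or loss was fitted against DMSO.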

[9] = ATG_MRE_CIS: Attagene CIS-FACTORIAL HepG2 Assay for human Metal Responsive Element (MRE) (AID 2282954); details: HepG2 MRE cis-reporter transcription, Attagene multiplex; actives raise or lower the signal
In short: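 HepG2 cells transiently transfected with multiple cis-element reporter units measure endogenous MTF1-driven transcription. After 24 h compound exposure, reporter mRNA is quantified by RT-PCR with 6-FAM labelling, HpaI digestion and capillary electrophoresis; bidirectional fits versus DMSO.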

[10] = target: Paired box protein Pax-6 (Homo sapiens) (UniProt P26367); assay: ATG_Pax6_CIS: Attagene CIS-FACTORIAL HepG2 Assay for human Paired Box 6 (PAX6) (AID 2282956); details: HepG2 CIS-FACTORIAL PAX6 reporter transcription, RNA readout; actives raise or lower the signal
Chain of Paired box protein Pax-6 (Homo sapiens) (P26367 whole entry, looked up): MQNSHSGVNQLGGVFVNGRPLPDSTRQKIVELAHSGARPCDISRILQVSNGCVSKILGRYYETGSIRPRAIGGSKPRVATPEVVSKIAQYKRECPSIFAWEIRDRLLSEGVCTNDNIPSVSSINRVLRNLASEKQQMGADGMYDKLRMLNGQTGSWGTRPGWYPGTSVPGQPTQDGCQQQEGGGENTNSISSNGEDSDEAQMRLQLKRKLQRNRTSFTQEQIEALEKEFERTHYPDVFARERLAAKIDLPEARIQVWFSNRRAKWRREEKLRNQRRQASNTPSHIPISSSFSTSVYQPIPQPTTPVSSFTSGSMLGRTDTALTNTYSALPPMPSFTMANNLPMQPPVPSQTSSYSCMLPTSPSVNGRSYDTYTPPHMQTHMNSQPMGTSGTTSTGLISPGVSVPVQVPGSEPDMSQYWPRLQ
In short: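 Multiplexed cis-reporter HepG2 system; 24 h treatment; reporter mRNA read by RT-PCR/CE fluorescence; bidirectional fit vs DMSO.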

[11] = ATG_PXRE_CIS: Attagene CIS-FACTORIAL HepG2 Assay for human Pregnane X Receptor Element (PXRE) (AID 2282957); details: HepG2 Attagene CIS-FACTORIAL PXRE reporter, mRNA; actives raise or lower the signal
In short: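 HepG2 cells transiently transfected with cis-regulated multiple reporter transcription units; endogenous factor activity measured as reporter mRNA 24 h after dosing. RT-PCR, fluorescent primer extension, HpaI digestion, capillary electrophoresis; bidirectional fit versus DMSO baseline.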

[12] = ATG_PPRE_CIS: Attagene CIS-FACTORIAL HepG2 Assay for human Peroxisome Proliferator-activated Response Element (PPRE) (AID 2282958); details: HepG2 PPRE cis-element reporter, Attagene transcription factor profiling; actives raise or lower the signal
In short: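 DMSO served as negative control and baseline for bidirectional curve fitting. Signal came from PPRE-regulated reporter mRNA in HepG2 cells, measured 24 h post-dosing by RT-PCR, 6-FAM primer extension and capillary electrophoresis.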

[13] = ATG_RORE_CIS: Attagene CIS-FACTORIAL HepG2 Assay for human RAR-related Orphan Receptor Element (RORE) (AID 2282959); details: HepG2 Attagene cis-factorial RORE reporter, mRNA; actives raise or lower the signal
In short: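 Transfect HepG2 with MRTUs; treat 24 h; extract RNA; RT with oligo(dT); PCR with reporter-specific primers; 6-FAM primer extension; HpaI digest 2 h at 37 C; capillary electrophoresis. Fit vs DMSO, bidirectional.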

[14] = ATG_Sox_CIS: Attagene CIS-FACTORIAL HepG2 Assay for human SRY-box transcription factor (SOX) (AID 2282960); details: HepG2 Attagene cis-factorial SOX reporter, mRNA; actives raise or lower the signal
In short: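 Fluorescence-labelled cDNA fragments from reporter transcripts, sized by CE, give the signal. Cells: HepG2, transiently transfected with cis-regulated reporter units. Exposure 24 h; DMSO negative control; bidirectional curve fitting.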

[15] = target: Transcription factor Sp1 (Homo sapiens) (UniProt P08047); assay: ATG_Sp1_CIS: Attagene CIS-FACTORIAL HepG2 Assay for human Specificity Protein 1 (Sp1) (AID 2282961); details: HepG2 Sp1 cis-reporter transcription, actives raise or lower the signal
Chain of Transcription factor Sp1 (Homo sapiens) (P08047 whole entry, looked up): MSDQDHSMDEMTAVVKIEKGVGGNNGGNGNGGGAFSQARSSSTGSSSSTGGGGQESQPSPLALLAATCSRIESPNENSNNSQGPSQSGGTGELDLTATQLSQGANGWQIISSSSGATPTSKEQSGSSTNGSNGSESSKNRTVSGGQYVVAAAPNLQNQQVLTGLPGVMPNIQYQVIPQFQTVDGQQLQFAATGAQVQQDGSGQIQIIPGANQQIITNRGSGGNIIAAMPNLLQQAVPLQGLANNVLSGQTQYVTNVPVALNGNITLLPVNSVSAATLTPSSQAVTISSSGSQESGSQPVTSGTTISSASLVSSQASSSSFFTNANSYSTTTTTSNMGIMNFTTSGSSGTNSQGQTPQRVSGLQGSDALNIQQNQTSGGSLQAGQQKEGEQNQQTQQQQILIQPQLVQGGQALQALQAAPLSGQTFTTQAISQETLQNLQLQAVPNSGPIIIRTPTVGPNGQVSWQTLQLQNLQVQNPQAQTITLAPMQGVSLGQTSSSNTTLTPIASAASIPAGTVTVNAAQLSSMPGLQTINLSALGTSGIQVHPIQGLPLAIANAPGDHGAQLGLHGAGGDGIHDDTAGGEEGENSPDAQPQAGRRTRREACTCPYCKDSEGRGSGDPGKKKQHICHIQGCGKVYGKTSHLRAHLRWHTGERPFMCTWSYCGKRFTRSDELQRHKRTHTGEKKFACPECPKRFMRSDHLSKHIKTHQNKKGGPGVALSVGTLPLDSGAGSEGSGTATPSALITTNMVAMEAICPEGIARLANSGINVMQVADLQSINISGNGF
In short: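 Chemicals are dosed onto HepG2 cells transfected with multiple cis-promoter reporter constructs, and after 24 h reporter RNA is reverse-transcribed, PCR-amplified and resolved by capillary electrophoresis for fluorescence quantitation; activity is scored up or down against DMSO.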

[16] = ATG_SREBP_CIS: Attagene CIS-FACTORIAL HepG2 Assay for human Sterol Regulatory Element Binding (SREBP) (AID 2282962); details: HepG2 Attagene cis-factorial SREBP reporter, mRNA; actives raise or lower the signal
In short: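 mRNA induction of transfected cis-promoter reporters in HepG2 cells, 24 h post-dose. Detection: RT-PCR with 6-FAM-labelled products, HpaI digest, capillary electrophoresis. DMSO served as negative control and baseline.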

[17] = target: Signal transducer and activator of transcription 3 (Homo sapiens) (UniProt P40763); assay: ATG_STAT3_CIS: Attagene CIS-FACTORIAL HepG2 Assay for human Signal Transducer and Activator of Transcription 3 (STAT3) (AID 2282963); details: HepG2, Attagene cis-factorial STAT3 reporter transcription; actives raise or lower the signal
Chain of Signal transducer and activator of transcription 3 (Homo sapiens) (P40763 whole entry, looked up): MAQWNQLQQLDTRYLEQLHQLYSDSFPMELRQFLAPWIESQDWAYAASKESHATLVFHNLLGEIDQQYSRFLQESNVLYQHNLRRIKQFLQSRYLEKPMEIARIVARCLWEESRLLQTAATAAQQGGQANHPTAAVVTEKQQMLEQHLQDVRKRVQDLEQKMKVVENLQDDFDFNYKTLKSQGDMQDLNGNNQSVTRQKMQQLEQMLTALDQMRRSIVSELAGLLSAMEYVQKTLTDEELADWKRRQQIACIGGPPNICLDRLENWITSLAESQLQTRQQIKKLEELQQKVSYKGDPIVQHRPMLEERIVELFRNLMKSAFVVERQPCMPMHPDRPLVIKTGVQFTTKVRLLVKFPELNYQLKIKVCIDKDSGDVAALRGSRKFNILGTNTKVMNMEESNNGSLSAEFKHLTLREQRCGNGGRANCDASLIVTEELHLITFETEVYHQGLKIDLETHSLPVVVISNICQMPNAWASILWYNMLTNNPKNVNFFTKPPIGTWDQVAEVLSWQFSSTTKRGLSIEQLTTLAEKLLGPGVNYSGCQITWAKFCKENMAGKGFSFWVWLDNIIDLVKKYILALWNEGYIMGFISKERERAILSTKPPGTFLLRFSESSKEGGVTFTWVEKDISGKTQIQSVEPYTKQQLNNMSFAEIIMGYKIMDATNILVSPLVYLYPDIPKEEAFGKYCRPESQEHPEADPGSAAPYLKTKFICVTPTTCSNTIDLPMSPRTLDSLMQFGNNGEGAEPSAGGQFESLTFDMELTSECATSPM
In short: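 HepG2 cells transiently transfected with cis-element-driven multiple reporter transcription units; after 24 h chemical exposure, reporter mRNA measured by RT-PCR, 6-FAM primer-extension labelling, HpaI digestion and capillary electrophoresis. Bidirectional fitting versus DMSO baseline.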

[18] = ATG_GLI_CIS: Attagene CIS-FACTORIAL HepG2 Assay for human Zinc Finger Protein GLI1 (AID 2282945); details: HepG2, Attagene cis-factorial reporter mRNA, GLI element; actives raise or lower the signal
In short: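 HepG2 cells transiently transfected with cis-promoter multiplexed reporter units report endogenous transcription factor activity. After 24 h chemical exposure, reporter mRNA was quantified by RT-PCR, 6-FAM labelling, HpaI digestion and capillary electrophoresis, with bidirectional fitting against DMSO.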

[19] = ATG_TA_CIS: Attagene CIS-FACTORIAL HepG2 Assay for human TA Basal Promoter (AID 2282964); details: HepG2 Attagene CIS-factorial TA basal promoter reporter; actives raise or lower the signal
In short: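 Steps: transfect HepG2 with MRTUs; dose 24 h; isolate RNA, DNase-treat, reverse-transcribe; PCR and FAM-label reporter cDNA; digest with HpaI 2h at 37 C; run capillary electrophoresis. Activity fitted both directions against DMSO.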

[20] = ATG_PBREM_CIS: Attagene CIS-FACTORIAL HepG2 Assay for human Phenobarbital-responsive Enhancer Module (PBREM) (AID 2282955); details: HepG2 PBREM cis-reporter, Attagene multiplexed transcription; actives raise or lower the signal
In short: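 Multiplexed cis-reporter readout in human hepatoma HepG2 cells; PBREM-regulated transcript quantified after 24 h exposure by fluorescent RT-PCR fragment analysis. Signal changes up or down fitted relative to DMSO.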

Measured: AC50

O=C(CC(=O)C(F)(F)C(F)(F)F)C(F)(F)F
inactive: [1] | [2] | [3] | [4] | [5] | [6] | [7] | [8] | [9] | [10] | [11] | [13] | [14] | [15] | [16] | [17]
active: [1] 106 µM | [11] 76.4 µM | [12] 51.2 µM and 64 µM

COC(=O)C1CCC(C(=O)OC)CC1 (stereo not drawn)
not listed: [2] | [19] | [20]
inactive: all other assays above

CCN(Cc1cccc(S(=O)(=O)O)c1)c1ccc(C(=C2C=CC(=[N+](CC)Cc3cccc(S(=O)(=O)O)c3)C=C2)c2ccc(O)cc2S(=O)(=O)[O-])cc1
active: [12] 17.8 µM
not listed: [20]
inactive: all other assays above

FC(F)(F)C(F)(F)C(F)(F)N(C(F)(F)C(F)(F)C(F)(F)F)C(F)(F)C(F)(F)C(F)(F)F
inactive: all assays above

Nc1ccc(Oc2cccc(Oc3ccc(N)cc3)c2)cc1
inactive: [5] | [7] | [14] | [15]
active: [18] 178 µM | [1] 24.6 µM | [2] 181 µM | [3] 24.7 µM | [4] 137 µM | [6] 26.9 µM | [8] 160 µM | [9] 64.6 µM | [10] 71 µM | [11] 25.7 µM | [12] 89.5 µM | [13] 14.9 µM | [16] 136 µM | [17] 173 µM

O=S(=O)(O)c1ccc2ccccc2c1
active: [11] 11.2 µM and 91 µM
not listed: [2] | [13] | [20]
inactive: all other assays above

O=C(O)C(F)(F)C(F)(F)C(F)(F)C(F)(F)C(F)(F)C(F)(F)C(F)(F)C(F)(F)C(F)(F)C(F)(F)C(F)(F)C(F)(F)C(F)(F)F
active: [11] 21.8 µM
not listed: [19] | [20]
inactive: all other assays above

C=CC(=O)OCC(F)(F)C(F)(F)C(F)(F)C(F)(F)COC(=O)C=C
active: [18] 81.1 µM | [3] 61.4 µM | [6] 33.8 µM | [7] 60.3 µM | [8] 79 µM | [9] 56.7 µM | [10] 62.1 µM | [13] 40.3 µM | [14] 56.2 µM | [15] 44.7 µM | [16] 72.4 µM
inactive: [1] | [2] | [4] | [5] | [11] | [12] | [17] | [19]

CCCCCCOC(=O)c1ccccc1O
active: [11] 62.5 µM
not listed: [20]
inactive: all other assays above

CCCCOCCOCCOC(=O)CCCCC(=O)OCCOCCOCCCC
active: [11] 26.9 µM
not listed: [20]
inactive: all other assays above

c1ccc(-c2ccccc2-c2ccccc2)cc1
active: [1] 27.1 µM | [3] 100 µM | [11] 5.73 µM | [15] 100 µM | [16] 100 µM
not listed: [18] | [19]
inactive: all other assays above

FC(F)(F)C(F)(F)C(F)(F)C(F)(F)CCI
not listed: [1] | [8]
inactive: all other assays above

C=C(C)C(=O)OCC(F)(F)C(F)(F)C(F)(F)F
not listed: [19] | [20]
inactive: all other assays above

NC(=O)C(F)(F)C(F)(F)C(F)(F)C(F)(F)F
not listed: [20]
inactive: all other assays above
